This note sets out measurements from PubChem BioAssay.

Where “and” joins values, the source holds several entries; their conditions need not be identical. Equal values may be shown once. Values without a mark were called inactive. Calls of active or inactive are those of the source. Cut-off read from the data, not from the text of the source, unless noted: active = inhibition above about 30%; inactive = the rest. Square brackets hold non-standard residues; d marks the D form. Peptide text beside a SMILES is read from it. NMeY = CN[C@@H](Cc1ccc(O)cc1)C(=O)O; NMeF = CN[C@@H](Cc1ccccc1)C(=O)O; 2Abz = Nc1ccccc1C(=O)O

The target of assay [1] is Nuclear receptor coactivator 3 (Homo sapiens) (UniProt Q9Y6Q9). Description: SRC3 coactivator transcriptional activity inhibitors, confirmation, cell-based, luminescence, quadruplicate (AID 588792;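 active = mean inhibition over 43.08%, the solvent-only control mean plus 3 SD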;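 note: 0% = DMSO treated cells and 100% = gossypol at 36 µM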). The following applies: HEK293 GAL4-SRC3 luciferase reporter, at 3.6 µM, active compounds read high. In general terms: Reporter assays use an easily measured gene product as a stand-in for the process of interest.

For assay [2], the system named is transactivating tegument protein VP16 (Human herpesvirus 1), Gal4-VP16 luciferase reporter. The experiment in a line: VP16 transactivation inhibitors, counter-screen for SRC3 inhibitor project, cell-based, luminescence, high throughput (AID 588794). As to conditions: mammalian cells, VP16-driven luciferase reporter luminescence; at 3.6 µM; active compounds read high.
Assay [3] concerns the target Nuclear receptor coactivator 1 (Homo sapiens) (UniProt Q15788). Description: SRC1 coactivator transcriptional activity inhibitors, confirmation, cell-based, luminescence, quadruplicate (AID 588820;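 active = mean inhibition above 46.68%, the untreated control wells mean plus 3 SD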;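 note: 0% = DMSO wells and 100% = gossypol 36 µM treated wells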). The following applies: HEK293 GAL4-SRC1 luciferase reporter, at 3.6 µM, active compounds read high.
Assay [4] in a line: VP16 transactivation inhibitors, counter-screen for SRC1 inhibitor project, cell-based, luminescence, high throughput (AID 588824; in the data active = inhibition above about 25%). As to conditions: cell-based VP16 transactivation luciferase luminescence; at 3.6 µM; active compounds read high. (A counterscreen serves to expose hits that act by an unwanted route or on another target.)

Chain of Nuclear receptor coactivator 1 (Homo sapiens) (Q15788 whole entry, looked up, the tested form may be a part): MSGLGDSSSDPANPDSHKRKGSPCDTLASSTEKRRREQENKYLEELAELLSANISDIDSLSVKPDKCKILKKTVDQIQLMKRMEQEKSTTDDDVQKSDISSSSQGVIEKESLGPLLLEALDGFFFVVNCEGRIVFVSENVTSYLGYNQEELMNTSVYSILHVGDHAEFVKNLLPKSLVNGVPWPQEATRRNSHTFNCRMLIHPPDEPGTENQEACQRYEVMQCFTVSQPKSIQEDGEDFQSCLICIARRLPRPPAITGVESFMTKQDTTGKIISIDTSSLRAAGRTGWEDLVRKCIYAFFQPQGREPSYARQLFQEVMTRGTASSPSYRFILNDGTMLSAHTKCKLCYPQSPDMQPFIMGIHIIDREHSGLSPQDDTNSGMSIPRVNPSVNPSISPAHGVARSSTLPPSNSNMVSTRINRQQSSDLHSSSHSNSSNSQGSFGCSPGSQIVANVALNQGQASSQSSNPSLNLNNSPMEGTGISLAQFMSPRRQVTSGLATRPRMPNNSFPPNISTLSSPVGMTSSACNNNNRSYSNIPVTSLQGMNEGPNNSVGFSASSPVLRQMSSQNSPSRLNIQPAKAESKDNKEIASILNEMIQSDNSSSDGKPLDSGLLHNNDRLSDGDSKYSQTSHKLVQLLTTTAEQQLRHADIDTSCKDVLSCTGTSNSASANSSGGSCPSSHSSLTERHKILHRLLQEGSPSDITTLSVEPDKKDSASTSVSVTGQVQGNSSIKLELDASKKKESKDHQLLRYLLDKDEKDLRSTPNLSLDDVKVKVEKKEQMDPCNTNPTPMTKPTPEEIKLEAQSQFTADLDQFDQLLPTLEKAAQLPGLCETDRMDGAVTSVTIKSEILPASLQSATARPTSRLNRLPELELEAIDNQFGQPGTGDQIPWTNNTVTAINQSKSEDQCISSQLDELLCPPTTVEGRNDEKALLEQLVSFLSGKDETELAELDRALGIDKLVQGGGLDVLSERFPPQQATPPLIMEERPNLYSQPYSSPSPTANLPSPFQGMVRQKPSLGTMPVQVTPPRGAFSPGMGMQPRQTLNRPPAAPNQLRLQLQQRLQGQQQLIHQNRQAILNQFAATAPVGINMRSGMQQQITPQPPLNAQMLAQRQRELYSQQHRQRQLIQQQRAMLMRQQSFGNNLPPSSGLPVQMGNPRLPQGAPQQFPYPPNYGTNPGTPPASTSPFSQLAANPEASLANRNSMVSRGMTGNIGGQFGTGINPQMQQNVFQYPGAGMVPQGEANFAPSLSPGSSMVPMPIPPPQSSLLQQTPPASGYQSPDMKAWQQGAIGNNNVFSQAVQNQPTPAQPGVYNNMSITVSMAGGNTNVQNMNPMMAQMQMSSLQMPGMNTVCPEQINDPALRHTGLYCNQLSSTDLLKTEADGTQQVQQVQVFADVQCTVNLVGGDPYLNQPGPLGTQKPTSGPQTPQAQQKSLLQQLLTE
Chain of Nuclear receptor coactivator 3 (Homo sapiens) (Q9Y6Q9 whole entry, looked up, the tested form may be a part): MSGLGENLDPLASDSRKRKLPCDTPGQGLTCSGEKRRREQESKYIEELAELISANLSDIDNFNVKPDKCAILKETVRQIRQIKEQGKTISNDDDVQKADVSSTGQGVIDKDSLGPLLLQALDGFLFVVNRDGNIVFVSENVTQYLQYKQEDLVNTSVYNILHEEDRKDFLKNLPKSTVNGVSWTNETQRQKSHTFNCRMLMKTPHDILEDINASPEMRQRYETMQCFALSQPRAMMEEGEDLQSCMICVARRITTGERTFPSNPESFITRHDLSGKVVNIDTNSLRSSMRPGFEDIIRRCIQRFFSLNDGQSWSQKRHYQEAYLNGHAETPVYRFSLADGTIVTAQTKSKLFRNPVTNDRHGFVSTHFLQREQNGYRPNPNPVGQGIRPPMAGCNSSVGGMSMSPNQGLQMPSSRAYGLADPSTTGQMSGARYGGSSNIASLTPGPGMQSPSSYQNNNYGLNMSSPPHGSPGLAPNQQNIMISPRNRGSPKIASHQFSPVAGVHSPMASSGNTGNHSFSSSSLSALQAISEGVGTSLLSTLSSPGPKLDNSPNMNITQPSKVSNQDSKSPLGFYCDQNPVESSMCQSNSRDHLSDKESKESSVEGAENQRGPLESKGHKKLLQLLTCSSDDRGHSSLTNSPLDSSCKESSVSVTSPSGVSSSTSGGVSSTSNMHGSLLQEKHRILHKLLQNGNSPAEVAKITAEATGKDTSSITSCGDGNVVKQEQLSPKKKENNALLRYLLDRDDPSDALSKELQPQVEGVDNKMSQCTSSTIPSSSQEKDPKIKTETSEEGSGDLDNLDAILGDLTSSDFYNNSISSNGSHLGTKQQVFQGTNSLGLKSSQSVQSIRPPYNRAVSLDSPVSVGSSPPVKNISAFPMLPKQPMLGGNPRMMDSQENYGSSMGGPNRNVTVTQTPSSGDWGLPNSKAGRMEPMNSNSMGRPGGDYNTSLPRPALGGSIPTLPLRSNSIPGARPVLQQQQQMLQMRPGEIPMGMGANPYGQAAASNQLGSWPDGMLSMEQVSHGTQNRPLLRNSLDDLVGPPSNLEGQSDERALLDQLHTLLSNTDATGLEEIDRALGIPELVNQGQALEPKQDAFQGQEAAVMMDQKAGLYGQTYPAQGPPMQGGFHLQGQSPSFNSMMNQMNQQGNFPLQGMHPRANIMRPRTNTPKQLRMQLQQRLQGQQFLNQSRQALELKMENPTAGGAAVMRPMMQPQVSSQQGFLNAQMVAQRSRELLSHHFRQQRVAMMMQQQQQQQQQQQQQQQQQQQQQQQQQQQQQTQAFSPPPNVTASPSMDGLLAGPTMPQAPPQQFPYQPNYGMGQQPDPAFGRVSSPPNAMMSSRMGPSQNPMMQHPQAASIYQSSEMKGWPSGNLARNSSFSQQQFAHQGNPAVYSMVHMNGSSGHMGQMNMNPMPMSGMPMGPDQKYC

One may read the inhibition as the relative decrease from the control value, in per cent. Turning to `COc1cc(/C=C2/SC(=S)N(c3ccccc3)C2=O)ccc1Oc1nc(N2CCOCC2)nc(N2CCOCC2)n1`, the inhibition in assay [1] was 4.82%; in assay [2], -7.44%.
The like results for `CCSc1nnc(NC(=O)C(CC)(C(F)(F)F)C(F)(F)F)s1` were, in that order, 7.54% and 19.6%.
Take `O=C(Cc1ccccc1)N/N=C/c1cc(Br)cc(Cl)c1O`: the inhibition in assay [1] was 19.8%; in assay [2], 16.4%.
For `c1ccc(CN2CCN(c3ncnc4c3[nH]c3ccccc34)CC2)cc1`, in that order: 8.1% and 29.9% (active).
For `CCOc1ccc(N2C(=O)C(CC(=O)Nc3ccccc3)N(Cc3ccccn3)C2=S)cc1` (stereo not given), in that order: 9.7% and 12.2%.
Turning to `COc1ccc(CCN2C(=O)c3cccc4c(C(=O)N5CCCCC5)ccc(c34)C2=O)cc1OC`, the inhibition in assay [1] was -2.54%; in assay [2] it was 3.93%.
The like results for `Cc1cc(C)n(Cc2ccc(NC(=O)c3ccc(COc4ccccc4Br)cc3)cc2)n1` were, in that order, -0.48% and 20.2%.
For `O=C(COc1ccc(Cl)cc1)Nc1ccc(C(=O)NCc2cccnc2)cc1`, in that order: 55.6% (active) and -24.6%.
For `Cc1cccc(OCC(O)Cn2c(=N)n(CCN3CCCCC3)c3ccccc32)c1` (stereo not given), in that order: 2.86% and 20.6%.
`CC(C)(CC(=O)O)CC(=O)Nc1cc(C(F)(F)F)cc(C(F)(F)F)c1`: the inhibition in assay [1] was 6.02%; in assay [2], -7.34%.
The like results for `O=C(c1cc2sccc2n1Cc1ccccc1)N1CCN(c2nc3ccccc3s2)CC1` were, in that order, 2.32% and 35.9% (active).
In the case of `CC(C)C[C@@H]1NC(=O)[C@H](Cc2ccccc2)N(C)C(=O)[C@H](C)NC(=O)c2ccccc2NC(=O)[C@H](Cc2ccc(O)cc2)N(C)C1=O` (cyclo([2Abz]A[NMeF]L[NMeY])), the inhibition is 18.1% in assay [1] and 17.5% in assay [2].
For `COc1ccc(C(CC(=O)O)NC(=O)OC(C)(C)C)cc1` (stereo not given), in that order: 4.59% and 3.31%.
For the compound `CCC(C)(C(=O)NC1CCCC1)N(C(=O)CNC(C)=O)c1ccc(C)cc1` (stereo not given), the inhibition is 0.65% in assay [1] and -7.27% in assay [2].
For `Nc1ncnc(Sc2ccc(Cl)cc2)c1[N+](=O)[O-]`, in that order: 13.4% and 9.09%.
The like results for `Cc1ccc(NS(=O)(=O)c2ccc(OCC(=O)NCc3ccncc3)cc2)cc1` were, in that order, 8.87% and 6.6%.
The like results for `Cc1cc(C=C2C(=O)c3ccccc3C2=O)c(C)n1-c1cccc(C(=O)O)c1` were, in that order, 23.3% and 10.4%.
As for `COC(=O)c1ccc2c(c1)C(C)(C)C(/C=C/c1ccccc1O)=[N+]2C`, the inhibition is 58.6% (active) in assay [1] and 43.5% (active) in assay [2].
As for `CC(C)c1ccc(-c2nnn(CCC(=O)O)n2)cc1`, the inhibition in assay [1] was 52.2% (active); in assay [2] it was 46.8% (active); in assay [3], 41.3%; in assay [4], 37.5% (active).
For `CC(=O)N(C)C1=C(N2CCOCC2)C(=O)c2ccccc2C1=O`, in that order: -0.07%, 35.7% (active), 14.2% and 21.9%.
The like results for `CCCOc1ccc(/C=N/Nc2ccccc2[N+](=O)[O-])c(O)c1` were, in that order, 27.7%, 5%, -59.5% and -39.9%.
For `c1nc2sc3c(c2c2nnnn12)CCCC3`, in that order: 28%, 24.2%, 36.8% and 9.37%.
Turning to `O=C(N/N=C/c1c(O)ccc2ccccc12)c1cccc(C(F)(F)F)c1`, the inhibition in assay [1] was 82.3% (active); in assay [2], 78.6% (active); in assay [3], 60.8% (active); in assay [4], 77.4% (active).
The like results for `CCCC(=O)NC(c1ccccc1OC)c1ccc2cccnc2c1O` (stereo not given) were, in that order, 61.1% (active), 37.8% (active), 52.2% (active) and 41.9% (active).
For `Cc1ccc(C(=O)NCCn2cc(SCC(=O)Nc3nnc(C)s3)c3ccccc32)cc1`, in that order: 18.6%, 4.22%, -32.5% and -0.04%.
Regarding `COc1ccc2c(c1OC)C(=O)N1c3ccccc3C(=O)N(c3ccccc3)C21` (stereo not given), the inhibition was 17.1% in assay [1], 8.85% in assay [2], -5.64% in assay [3] and 2.1% in assay [4].
For `CCN(CC)c1ccc2cc(NC(=O)CCC(=O)O)c(=O)oc2c1`, in that order: 68.4% (active), 42.9% (active), 44.2% and 39.2% (active).
The like results for `CCC(=O)Nc1cc2nn(-c3ccc(C)cc3)nc2cc1C` were, in that order, -6%, -33.2%, -102% and -68%.
As to `CC12CCC(C(=O)N/N=C/c3ccc(O)cc3O)(OC1=O)C2(C)C` (stereo not given), the inhibition in assay [1] is 6.17%; in assay [2], 16.8%; in assay [3], 11.4%; in assay [4], 6.4%.
Take `COc1ccc(-c2cn[nH]c2N)c(OC)c1`: the inhibition was 59.7% (active) in assay [1], 50.5% (active) in assay [2], 43.9% in assay [3] and 41.7% (active) in assay [4].
As to `C(C#CCCCCCCCCC[n+]1ccccc1)#CCCCCCCCCC[n+]1ccccc1`, the inhibition was 58.9% (active) and 59.3% (active) in assay [1]; 70.3% (active) and 74.5% (active) in assay [2]; 41.7% in assay [3]; 73.4% (active) in assay [4].
On to `Cc1ccc(C2CC(C(F)(F)F)n3nc(C(=O)NCc4c(C)nn(C)c4C)c(Cl)c3N2)cc1` (stereo not given), for which the inhibition was 7.71% in assay [1], 15.1% in assay [2], -7% in assay [3] and 10.9% in assay [4].
The like results for `COc1cc2c(cc1OC)C(C)N(C(=O)c1cccc([N+](=O)[O-])c1)CC2` (stereo not given) were, in that order, 34%, 23.4%, 17.3% and 22.3%.
Consider `O=C(C1CCC1)N1CCN(c2ccnc3cc(Cl)ccc23)CC1`, for which the results for the inhibition in assay [1] and in assay [2] were 17% and 6.97%, respectively.
`Cn1c(C(=O)O)c(CC(=O)Nc2ccc3c(c2)OCCO3)c2ccccc21`: the inhibition is 19.4% in assay [1], 3.77% in assay [2], -17.2% in assay [3] and -7.4% in assay [4].
Regarding `Cc1ccc(C2NC(=O)CCC2[N+](=O)[O-])cc1` (stereo not given), the inhibition is -3.62% in assay [1], -1.77% in assay [2], -9.25% in assay [3] and -3.26% in assay [4].
For `CCCNC(=O)c1nnsc1S(=O)(=O)c1ccc(Cl)cc1`, in that order: 55.7% (active), 6.39%, -64.8% and 5.6%.
The like results for `O=C(NC(=S)Nc1ccc(N2CCN(C(=O)c3ccccc3)CC2)cc1)c1cccs1` were, in that order, 25.8%, 23.8%, 16% and 14.3%.
Turning to `COc1cccc(/C=N/NC(=O)c2cc3c(OC)cccc3[nH]2)c1O`, the inhibition in assay [1] was 28.5%; in assay [2], 29%; in assay [3], 37.1%; in assay [4], 26% (active).
The like results for `CC1(C)CCSC(/C=C/c2ccccc2)=N1` were, in that order, 62.4% (active), 45.5% (active), 46.1% and 39.8% (active).
The like results for `COc1ccc(-n2ncc3c(N4CCCCC4)ncnc32)cc1` were, in that order, 51.2% (active), 41.7% (active), -11.5% and 23.9%.
For `COc1ccc(-c2c[n+]3c(n2-c2ccccc2)SCC3)cc1`, in that order: 17.9%, 14.3%, 11.1% and 21%.
`COc1cc(/C=C/C(=O)Nc2ccc(OC)c(S(=O)(=O)N3CCOCC3)c2)ccc1OCC#N`: the inhibition is 12.1% in assay [1], 32.6% (active) in assay [2], 19.1% in assay [3] and 40.3% (active) in assay [4].
As to `CC(=NNc1nc2ccccc2o1)c1cc2ccccc2cn1`, the inhibition in assay [1] is 88.8% (active); in assay [2], 86.4% (active); in assay [3], 80.6% (active); in assay [4] it was 86.3% (active).
For `CN(C)c1ccc(Nc2ncnc3ccc(Br)cc23)cc1`, in that order: 47.3% (active), 30.8% (active), 40.8% and 20.2%.
For `CC(C)(C)c1ccc(/C=C2\SC(=O)N(CCNC(=O)c3cccc(S(=O)(=O)N4CCOCC4)c3)C2=O)cc1`, in that order: -11.1%, -19.8%, -58.1% and -59.9%.
The like results for `Cc1cc(/C=C2\Cc3ccccc3C2=O)c(C)n1-c1ccccc1` were, in that order, 53.5% (active), 18.6%, 20.5% and -2.62%.
Turning to `CC(C)(C)c1nnc(N/N=C/c2cc(Br)ccc2O)n(N)c1=O`, the inhibition is 79% (active) in assay [1], 69.2% (active) in assay [2], 72% (active) in assay [3] and 63% (active) in assay [4].
The like results for `NNC(=O)C(=O)Nc1ccc(O)cc1` were, in that order, 2.12%, 8.64%, -20.1% and -2.23%.
As for `COc1ccc(N2CC(C(=O)N/N=C/c3ccccc3)CC2=O)cc1` (stereo not given), the results for the inhibition in assay [1] and in assay [2] were 5.28% and -0.56%, respectively.
Take `CC(=O)NS(=O)(=O)c1ccc(NC(=O)/C=C/c2cn(-c3ccccc3)nc2-c2ccccc2)cc1`: the inhibition is -12.7% in assay [1], 0.43% in assay [2], 1.36% in assay [3] and -3.92% in assay [4].
`Nc1[nH]nc2nc(-c3ccccc3)[nH]c(=O)c12`: the inhibition in assay [1] was -11.1%; in assay [2], -4.28%.
Regarding `Cc1cc(=O)[nH]c(NN=Cc2cc(Br)ccc2O)n1`, the inhibition in assay [1] was 76.2% (active); in assay [2] it was 64% (active); in assay [3], 51.2% (active); in assay [4] it was 64.8% (active).
The like results for `CCOC(=O)C(=Cc1ccccc1)C(=O)c1ccccc1` were, in that order, 21.3%, 33.6% (active), 10.6% and 28.7% (active).
Regarding `O=C(N/N=C/c1cc(Cl)ccc1O)c1ccc(Br)cc1`, the inhibition in assay [1] was 55.7% (active); in assay [2], 40.1% (active); in assay [3] it was 23.3%; in assay [4], 38.4% (active).
As for `CC1Sc2ccc(Cl)cc2-c2nc(N)ncc21` (stereo not given), the inhibition in assay [1] was 43.9% (active); in assay [2], 32.3% (active); in assay [3], 48.2% (active); in assay [4], 39.7% (active).
As for `COc1ccc(NC(=O)c2cc([N+](=O)[O-])ccc2O)cc1`, the inhibition is 42.1% in assay [1], 35.5% (active) in assay [2], -37.7% in assay [3] and 29.2% (active) in assay [4].
Take `Cc1ccc(N=c2c([N+](=O)[O-])nn(-c3ccc4c(c3)OCCO4)n2O)cc1F`: the inhibition in assay [1] is 36.5%; in assay [2] it was -0.46%; in assay [3] it was 19.9%; in assay [4], -9.63%.
